{"source": "PubChem BioAssay AID1159580", "about": "(chemical genetic matrix, 2015)", "test": "chemical genetic growth profiling, strain panel (AID 1159580);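 also: tested at 20 µM; growth read once vehicle control cultures reached saturation at 30 °C; 1 = growth at the plate median or of vehicle wells; lower values mean less growth of the strain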", "conditions": "growth OD", "note": "Out of some 5,500 compounds screened, about 2,000 (36%) were called active. Another 18% or so got no clear call; they are omitted. Some of the results follow. Values without a mark were called inactive. Rule as the data show it: active = normalized growth mostly below about 0.91 (no sharp cut-off); inconclusive = no clear call, values can overlap the other calls; inactive = mostly above about 0.92."}
{"smiles": "COc1c(C)c2c(c(O)c1C/C=C(\\C)CCC(=O)O)C(=O)OC2", "values": [{"measurement": "normalized growth", "setting": "S. cerevisiae deletion strains, locus YKL009W, strain mrt4, hits give low values", "value": "0.561 (active)"}, {"measurement": "normalized growth", "setting": "S. cerevisiae deletion strains, locus YKL068W, hits give low values", "value": "0.72 (active)"}, {"measurement": "normalized growth", "setting": "S. cerevisiae deletion strains, locus YKL085W, strain MDH1 (second series), hits give low values", "value": "0.279 (active)"}, {"measurement": "normalized growth", "setting": "S. cerevisiae deletion strains, locus YKL085W, strain MDH1, hits give low values", "value": "0.279 (active)"}, {"measurement": "normalized growth", "setting": "S. cerevisiae deletion strains, locus YKL160W, strain elf1, hits give low values", "value": "0.596 (active)"}, {"measurement": "normalized growth", "setting": "S. cerevisiae deletion strains, locus YKL190W, strain CNB1, hits give low values", "value": 0.921}, {"measurement": "normalized growth", "setting": "S. cerevisiae deletion strains, locus YKR001C, strain vps1, hits give low values", "value": "0.493 (active)"}, {"measurement": "normalized growth", "setting": "S. cerevisiae deletion strains, locus YKR026C, strain gcn3, hits give low values", "value": "0.648 (active)"}, {"measurement": "normalized growth", "setting": "S. cerevisiae deletion strains, locus YKR091W, strain srl3, hits give low values", "value": "0.763 (active)"}, {"measurement": "normalized growth", "setting": "S. cerevisiae deletion strains, locus YLL001W, strain dnm1, hits give low values", "value": "0.398 (active)"}, {"measurement": "normalized growth", "setting": "S. cerevisiae deletion strains, locus YLL026W, hits give low values", "value": "0.533 (active)"}, {"measurement": "normalized growth", "setting": "S. cerevisiae deletion strains, locus YLL041C, strain sdh2, hits give low values", "value": "0.822 (active)"}, {"measurement": "normalized growth", "setting": "S. cerevisiae deletion strains, locus YLR027C, strain aat2, hits give low values", "value": "0.514 (active)"}, {"measurement": "normalized growth", "setting": "S. cerevisiae deletion strains, locus YLR039C, strain RIC1, hits give low values", "value": "0.504 (active)"}, {"measurement": "normalized growth", "setting": "S. cerevisiae deletion strains, locus YLR058C, strain SHM2, hits give low values", "value": "0.844 (active)"}, {"measurement": "normalized growth", "setting": "S. cerevisiae deletion strains, locus YLR102C, strain apc9, hits give low values", "value": "0.813 (active)"}, {"measurement": "normalized growth", "setting": "S. cerevisiae deletion strains, locus YLR113W, strain HOG1, hits give low values", "value": "0.189 (active)"}, {"measurement": "normalized growth", "setting": "S. cerevisiae deletion strains, locus YLR221C, strain rsa3, hits give low values", "value": "0.376 (active)"}, {"measurement": "normalized growth", "setting": "S. cerevisiae deletion strains, locus YLR258W, strain gsy2, hits give low values", "value": "0.532 (active)"}, {"measurement": "normalized growth", "setting": "S. cerevisiae deletion strains, locus YLR262C, strain YPT6 (second series), hits give low values", "value": "0.415 (active)"}, {"measurement": "normalized growth", "setting": "S. cerevisiae deletion strains, locus YLR262C, strain YPT6, hits give low values", "value": "0.467 (active)"}, {"measurement": "normalized growth", "setting": "S. cerevisiae deletion strains, locus YLR268W, strain sec22, hits give low values", "value": "0.612 (active)"}, {"measurement": "normalized growth", "setting": "S. cerevisiae deletion strains, locus YLR320W, strain mms22, hits give low values", "value": "0.443 (active)"}, {"measurement": "normalized growth", "setting": "S. cerevisiae deletion strains, locus YLR330W, strain CHS5, hits give low values", "value": "0.878 (active)"}, {"measurement": "normalized growth", "setting": "S. cerevisiae deletion strains, locus YLR342W, strain FKS1 (second series), hits give low values", "value": "0.669 (active)"}, {"measurement": "normalized growth", "setting": "S. cerevisiae deletion strains, locus YLR342W, strain FKS1, hits give low values", "value": "0.442 (active)"}, {"measurement": "normalized growth", "setting": "S. cerevisiae deletion strains, locus YLR357W, strain rsc2, hits give low values", "value": "0.779 (active)"}, {"measurement": "normalized growth", "setting": "S. cerevisiae deletion strains, locus YLR370C, strain arc18, hits give low values", "value": "0.435 (active)"}, {"measurement": "normalized growth", "setting": "S. cerevisiae deletion strains, locus YLR371W, strain rom2, hits give low values", "value": 0.955}, {"measurement": "normalized growth", "setting": "S. cerevisiae deletion strains, locus YLR384C, strain iki3, hits give low values", "value": 0.983}, {"measurement": "normalized growth", "setting": "S. cerevisiae deletion strains, locus YLR418C, strain cdc73, hits give low values", "value": "0.816 (active)"}, {"measurement": "normalized growth", "setting": "S. cerevisiae deletion strains, locus YML016C, strain PPZ1, hits give low values", "value": 0.992}, {"measurement": "normalized growth", "setting": "S. cerevisiae deletion strains, locus YML032C, strain rad52, hits give low values", "value": "0.626 (active)"}, {"measurement": "normalized growth", "setting": "S. cerevisiae deletion strains, locus YML120C, strain ndi1, hits give low values", "value": "0.406 (active)"}, {"measurement": "normalized growth", "setting": "S. cerevisiae deletion strains, locus YML124C, strain tub3, hits give low values", "value": "0.737 (active)"}, {"measurement": "normalized growth", "setting": "S. cerevisiae deletion strains, locus YMR058W, strain fet3, hits give low values", "value": "0.587 (active)"}, {"measurement": "normalized growth", "setting": "S. cerevisiae deletion strains, locus YMR078C, strain ctf18, hits give low values", "value": "0.843 (active)"}, {"measurement": "normalized growth", "setting": "S. cerevisiae deletion strains, locus YMR125W, strain sto1, hits give low values", "value": "0.635 (active)"}, {"measurement": "normalized growth", "setting": "S. cerevisiae deletion strains, locus YMR129W, hits give low values", "value": "0.571 (active)"}, {"measurement": "normalized growth", "setting": "S. cerevisiae deletion strains, locus YMR205C, strain PFK2, hits give low values", "value": "0.497 (active)"}, {"measurement": "normalized growth", "setting": "S. cerevisiae deletion strains, locus YMR223W, strain ubp8, hits give low values", "value": "0.732 (active)"}, {"measurement": "normalized growth", "setting": "S. cerevisiae deletion strains, locus YMR231W, strain pep5, hits give low values", "value": "0.358 (active)"}, {"measurement": "normalized growth", "setting": "S. cerevisiae deletion strains, locus YMR263W, strain SAP30, hits give low values", "value": "0.765 (active)"}, {"measurement": "normalized growth", "setting": "S. cerevisiae deletion strains, locus YMR307W, strain GAS1, hits give low values", "value": 0.8}, {"measurement": "normalized growth", "setting": "S. cerevisiae deletion strains, locus YNL067W, strain RPL9B, hits give low values", "value": "0.782 (active)"}, {"measurement": "normalized growth", "setting": "S. cerevisiae deletion strains, locus YNL071W, strain lat1, hits give low values", "value": "0.531 (active)"}, {"measurement": "normalized growth", "setting": "S. cerevisiae deletion strains, locus YNL128W, strain TEP1, hits give low values", "value": 0.868}, {"measurement": "normalized growth", "setting": "S. cerevisiae deletion strains, locus YNL153C, strain GIM3, hits give low values", "value": "0.811 (active)"}, {"measurement": "normalized growth", "setting": "S. cerevisiae deletion strains, locus YNL183C, strain NPR1, hits give low values", "value": "0.0633 (active)"}, {"measurement": "normalized growth", "setting": "S. cerevisiae deletion strains, locus YNL209W, strain ssb2, hits give low values", "value": "0.653 (active)"}, {"measurement": "normalized growth", "setting": "S. cerevisiae deletion strains, locus YNL233W, strain BNI4, hits give low values", "value": "0.777 (active)"}, {"measurement": "normalized growth", "setting": "S. cerevisiae deletion strains, locus YNL248C, strain rpa49, hits give low values", "value": "0.417 (active)"}, {"measurement": "normalized growth", "setting": "S. cerevisiae deletion strains, locus YNL250W, strain rad50, hits give low values", "value": "0.39 (active)"}, {"measurement": "normalized growth", "setting": "S. cerevisiae deletion strains, locus YNL271C, strain bni1, hits give low values", "value": "0.335 (active)"}, {"measurement": "normalized growth", "setting": "S. cerevisiae deletion strains, locus YNL298W, strain CLA4, hits give low values", "value": "0.328 (active)"}, {"measurement": "normalized growth", "setting": "S. cerevisiae deletion strains, locus YNL307C, strain MCK1, hits give low values", "value": "0.295 (active)"}, {"measurement": "normalized growth", "setting": "S. cerevisiae deletion strains, locus YNL322C, strain KRE1 (second series), hits give low values", "value": "0.507 (active)"}, {"measurement": "normalized growth", "setting": "S. cerevisiae deletion strains, locus YNL322C, strain KRE1, hits give low values", "value": "0.877 (active)"}, {"measurement": "normalized growth", "setting": "S. cerevisiae deletion strains, locus YNR049C, strain mso1, hits give low values", "value": "0.607 (active)"}, {"measurement": "normalized growth", "setting": "S. cerevisiae deletion strains, locus YNR052C, strain pop2, hits give low values", "value": "0.75 (active)"}, {"measurement": "normalized growth", "setting": "S. cerevisiae deletion strains, locus YOL006C, strain TOP1, hits give low values", "value": 0.934}, {"measurement": "normalized growth", "setting": "S. cerevisiae deletion strains, locus YOL012C, strain htz1", "value": 0.529}, {"measurement": "normalized growth", "setting": "S. cerevisiae deletion strains, locus YOL147C, strain pex11, hits give low values", "value": "0.675 (active)"}, {"measurement": "normalized growth", "setting": "S. cerevisiae deletion strains, locus YOR001W, strain rrp6, hits give low values", "value": "0.582 (active)"}, {"measurement": "normalized growth", "setting": "S. cerevisiae deletion strains, locus YOR061W, strain CKA2, hits give low values", "value": 0.945}, {"measurement": "normalized growth", "setting": "S. cerevisiae deletion strains, locus YOR069W, strain VPS5, hits give low values", "value": "0.911 (active)"}, {"measurement": "normalized growth", "setting": "S. cerevisiae deletion strains, locus YOR070C, strain gyp1, hits give low values", "value": "0.583 (active)"}, {"measurement": "normalized growth", "setting": "S. cerevisiae deletion strains, locus YOR080W, strain dia2, hits give low values", "value": "0.841 (active)"}, {"measurement": "normalized growth", "setting": "S. cerevisiae deletion strains, locus YOR083W, strain WHI5, hits give low values", "value": "0.581 (active)"}, {"measurement": "normalized growth", "setting": "S. cerevisiae deletion strains, locus YOR106W, strain vam3, hits give low values", "value": "0.442 (active)"}, {"measurement": "normalized growth", "setting": "S. cerevisiae deletion strains, locus YOR136W, strain idh2, hits give low values", "value": 0.922}, {"measurement": "normalized growth", "setting": "S. cerevisiae deletion strains, locus YOR144C, strain elg1, hits give low values", "value": "0.681 (active)"}, {"measurement": "normalized growth", "setting": "S. cerevisiae deletion strains, locus YOR184W, strain ser1, hits give low values", "value": "0.345 (active)"}, {"measurement": "normalized growth", "setting": "S. cerevisiae deletion strains, locus YOR231W, strain MKK1, hits give low values", "value": "0.171 (active)"}, {"measurement": "normalized growth", "setting": "S. cerevisiae deletion strains, locus YOR265W, strain rbl2, hits give low values", "value": "0.691 (active)"}, {"measurement": "normalized growth", "setting": "S. cerevisiae deletion strains, locus YOR270C, strain vph1, hits give low values", "value": "0.298 (active)"}, {"measurement": "normalized growth", "setting": "S. cerevisiae deletion strains, locus YOR290C, strain snf2, hits give low values", "value": "0.359 (active)"}, {"measurement": "normalized growth", "setting": "S. cerevisiae deletion strains, locus YOR316C, strain cot1, hits give low values", "value": "0.82 (active)"}, {"measurement": "normalized growth", "setting": "S. cerevisiae deletion strains, locus YPL051W, strain arl3, hits give low values", "value": "0.552 (active)"}, {"measurement": "normalized growth", "setting": "S. cerevisiae deletion strains, locus YPL055C, strain LGE1, hits give low values", "value": "0.589 (active)"}, {"measurement": "normalized growth", "setting": "S. cerevisiae deletion strains, locus YPL078C, strain atp4, hits give low values", "value": "0.485 (active)"}, {"measurement": "normalized growth", "setting": "S. cerevisiae deletion strains, locus YPL106C, strain sse1, hits give low values", "value": "0.661 (active)"}, {"measurement": "normalized growth", "setting": "S. cerevisiae deletion strains, locus YPL240C, strain hsp82, hits give low values", "value": "0.568 (active)"}, {"measurement": "normalized growth", "setting": "S. cerevisiae deletion strains, locus YPL241C, strain CIN2, hits give low values", "value": 0.967}, {"measurement": "normalized growth", "setting": "S. cerevisiae deletion strains, locus YPL256C, strain CLN2, hits give low values", "value": "0.18 (active)"}, {"measurement": "normalized growth", "setting": "S. cerevisiae deletion strains, locus YPR119W, strain clb2, hits give low values", "value": "0.815 (active)"}, {"measurement": "normalized growth", "setting": "S. cerevisiae deletion strains, locus YPR141C, strain kar3, hits give low values", "value": "0.575 (active)"}, {"measurement": "normalized growth", "setting": "S. cerevisiae deletion strains, locus YPR163C, strain tif3, hits give low values", "value": "0.547 (active)"}, {"measurement": "normalized growth", "setting": "S. cerevisiae deletion strains, locus YPR167C, strain met16, hits give low values", "value": "0.739 (active)"}, {"measurement": "normalized growth", "setting": "S. cerevisiae deletion strains, strain wtn01, hits give low values", "value": "0.684 (active)"}, {"measurement": "normalized growth", "setting": "S. cerevisiae strains, strain wild type, hits give low values", "value": "0.819 (active)"}]}
